Source: PubChem BioAssay (several laboratories)
mHtt clearance – compounds clearing mutant huntingtin protein; actives 0.42% (n = 47,000); HeLa Exon1htt(103Q)mCFP, aggregate imaging; zero = plate's median compound well; inhibition, % at 1.5 µM;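 active = inhibition of aggregate fluorescence above about 70%, also judged a hit by eye on the cell image, limit read from the data, passing the limit was not always enough; inconclusive = no rule stated for this call; inactive = not judged a hit on image review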;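 note: cells exposed to compound for three days before fixation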
M1 antag – blocks the rat M1 muscarinic receptor response to acetylcholine | P08482 | CHO-M1 cells, Fluo-4 calcium, ACh EC80 antagonist mode; active compounds read low | B-score at 10 µM | actives 3.4% (n = 64,000) | AID 628;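 active = calcium fluorescence response, raw or row-and-column corrected B-score, differing from the plate sample mean either way at a set confidence level, mostly lower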
D1 allo mod – allosteric modulators of human D1 dopamine receptor; P21728; actives 5.9% (n = 58,000); HEK293 D1, CRE-luciferase, dopamine EC30 potentiation; actives deviate in either direction; AID 641; B-score at 10 µM;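 active = luminescence count or its row- and column-corrected plate score outside the 99.7% band of the plate's sample wells, on either side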
M1 ag – agonists of M1 muscarinic receptor; B-score at 10 µM; CHO-M1 cells, Fluo-4 calcium fluorescence, agonist mode; active compounds read high; actives 3% (n = 64,000);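 active = fluorescence rise, raw or as B-score row- and column-corrected plate score, outside the 99.7% band of its plate's samples, either direction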
M1 ag confirm – rat M1 muscarinic agonism, confirmation; shares compounds with M1 ag; fluorescence change (max-min) at 10 µM; CHO-M1 cells, Fluo-4 calcium fluorescence, agonist mode; actives lie on both sides; actives 19% (n = 1,700);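 active = fluorescence change differs from the solvent-only DMSO control mean at a set confidence level in both duplicate runs; inconclusive = differs from solvent-only control mean in just one of two runs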;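 note: an EC20 dose of acetylcholine follows compound addition during the same imaging run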
M4 ag counter – rat M4 muscarinic agonism, M1 counter-screen; fluorescence change (max-min) at 10 µM; CHO M4/Gqi5 cells, Fluo-4 calcium fluorescence, agonist mode; actives lie on both sides; shares compounds with M1 ag; actives 9% (n = 1,700); AID 1741;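 active = fluorescence change differing from the plate's solvent-only control wells at 99.7% confidence in both duplicates, whether higher or lower; inconclusive = differs from solvent controls in only one of two duplicates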
Target sequence (P08485 whole entry, looked up): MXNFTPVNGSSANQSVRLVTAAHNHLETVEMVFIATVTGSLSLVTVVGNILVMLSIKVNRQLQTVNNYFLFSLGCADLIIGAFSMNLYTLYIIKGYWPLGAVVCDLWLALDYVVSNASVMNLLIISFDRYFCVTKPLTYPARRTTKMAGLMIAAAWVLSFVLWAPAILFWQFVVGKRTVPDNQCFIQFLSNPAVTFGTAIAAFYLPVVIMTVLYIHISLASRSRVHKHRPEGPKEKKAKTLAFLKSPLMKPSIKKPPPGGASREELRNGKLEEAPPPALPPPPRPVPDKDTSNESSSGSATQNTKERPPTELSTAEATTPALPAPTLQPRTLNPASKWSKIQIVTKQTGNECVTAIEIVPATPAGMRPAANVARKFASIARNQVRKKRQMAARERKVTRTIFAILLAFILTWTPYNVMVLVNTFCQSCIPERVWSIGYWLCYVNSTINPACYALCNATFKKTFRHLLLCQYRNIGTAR
Of the large screens only hits and unclear results are named; the others gave an inactive call (follow-up assays come after a bar, where shown). A selection: hits, their analogues and other compounds. The true share with any hit is near 9.1%.

Cc1nnc(SC(C)C(=O)Nc2ccc3c(c2)OCCO3)s1 (configuration not stated)	none
O=C1CC(c2ccncc2)c2cc3c(cc2N1)OCCO3 (configuration not stated)	none (no result: mHtt clearance)
CC(=O)N1CCN(C2=Nc3cccc4cccc2c34)CC1	M1 ag 9.47 (no result: mHtt clearance, D1 allo mod) | M1 ag confirm 101 | M4 ag counter 92.1
CCc1ccccc1NS(=O)(=O)c1ccc(SC)cc1	M1 ag 3.26 | M1 ag confirm inactive | M4 ag counter inactive
Cn1c(C(=O)NC2CCCCC2)cc2c(=O)n(C)c3ccccc3c21	M1 ag 3.81 (no result: mHtt clearance) | M1 ag confirm inconclusive | M4 ag counter inconclusive
O=C(c1cc2sccc2n1Cc1ccccc1)N1CCN(c2nc3ccccc3s2)CC1	none (no result: M1 antag, D1 allo mod, M1 ag)
CCN1C(=O)/C(=C/N2CCc3ccccc32)SC1=S	M1 ag 86.6 | M1 ag confirm 528 | M4 ag counter 491
COc1ccc(CCn2c(-c3ccco3)nc3ccccc3c2=O)cc1OC	M1 antag -2.1, M1 ag 11 (no result: mHtt clearance, D1 allo mod) | M1 ag confirm inconclusive | M4 ag counter -73
Cc1c(C(=O)O)oc2ccc(S(=O)(=O)N3CCC(C)CC3)cc12	none (no result: mHtt clearance)
Cc1ccc2nc(/C(C#N)=N/O)[nH]c2c1	M1 ag 3.6 | M1 ag confirm inconclusive | M4 ag counter inactive
O=C(c1ccco1)N1CCN=C1SCc1ccccc1F	M1 ag -3.3 (no result: mHtt clearance) | M1 ag confirm inactive | M4 ag counter inactive
CCOc1cc(-c2cc(-c3ccccc3)nc(N)c2C#N)ccc1O	none (no result: M1 antag, D1 allo mod, M1 ag)
Cn1c(C(=O)NCCCN2CCCC2=O)cc2c(=O)n(C)c3ccccc3c21	none (no result: mHtt clearance)
Cc1c(N=CC=Nc2c(C)n(C)n(-c3ccccc3)c2=O)c(=O)n(-c2ccccc2)n1C	none (no result: mHtt clearance, M1 antag, M1 ag)
CCOc1ccc2[nH]c(=O)c(CN(CC3CCCN3CC)C(=O)NCc3ccccc3)cc2c1 (configuration not stated)	none (no result: mHtt clearance)
O=C(NCC1COc2ccccc2O1)C1CCCN(S(=O)(=O)c2cnc[nH]2)C1 (configuration not stated)	none (no result: mHtt clearance)
COc1ccc2c(c1)c1ncn(CCN3CCCC3)c(=O)c1n2C	none (no result: mHtt clearance)
N#Cc1c(N)sc(=S)c2c1CCCCC2	M1 ag 13.3 (no result: D1 allo mod) | M1 ag confirm inactive | M4 ag counter inactive
N#Cc1nc(-c2ccco2)oc1NCCCn1ccnc1	none
COc1ccc(NC(=O)c2ccccc2NC(=O)c2ccco2)c(OC)c1	M1 ag 7.7 (no result: mHtt clearance) | M1 ag confirm inconclusive | M4 ag counter inactive
N=c1nc(N2CCCCC2)cc(N)n1O	M1 ag 10.1 (no result: mHtt clearance) | M1 ag confirm inactive | M4 ag counter inactive
CCOc1ccc2nc(NCCNC(=O)CC)c(C#N)cc2c1	M1 ag 9.7 | M1 ag confirm 133 | M4 ag counter inactive
CCCc1c(O)nc(SCCN(CC)CC)n(C(=O)c2ccccc2)c1=O	none (no result: mHtt clearance)
CCOC(=O)c1oc2ccc(S(=O)(=O)Nc3ccc4c(c3)n(C)c(=O)n4C)cc2c1C	M1 ag 5.3 (no result: mHtt clearance) | M1 ag confirm inconclusive | M4 ag counter inactive
CCOC(=O)c1sc(NC(=O)CSc2nnc3c4ccccc4n(CC)c3n2)nc1C	none (no result: mHtt clearance)
CCOC(=O)C1CCN(c2nc(-c3ccccc3)nc3c2oc2ccccc23)CC1	M1 ag 5.8 | M1 ag confirm inactive | M4 ag counter inactive
CCn1c(=O)cc(SCC(=O)N2CCN(c3ccccn3)CC2)c2ccccc21	M1 ag 5.9 (no result: mHtt clearance, D1 allo mod) | M1 ag confirm -29 | M4 ag counter inactive
Cc1ccc(NC(=O)CN(C)S(=O)(=O)c2cccc3nsnc23)cc1Cl	none
Cc1cc(-c2ccccc2)nc(N2CCC(C(=O)NCC3CCCCC3)CC2)n1	none (no result: M1 antag, D1 allo mod, M1 ag)
COc1ccc(NC(=O)c2oc3ccc(S(=O)(=O)N4CCC5(CC4)OCCO5)cc3c2C)cc1	D1 allo mod -3.27, M1 ag 13.2 (no result: mHtt clearance) | M1 ag confirm inconclusive | M4 ag counter inactive
CCCn1c(SCC(N)=O)nc2c(c1=O)C1(CCCC1)Cc1ccccc1-2	none (no result: D1 allo mod)
O=C(c1cc(-c2ccc(Cl)c(Cl)c2)on1)N1CCCC1	none (no result: mHtt clearance)
CN(C)c1ccc(/C=C/c2ccncc2)cc1	M1 ag 10 (no result: mHtt clearance) | M1 ag confirm 111 | M4 ag counter 150
O=C1CSC(=Nc2cc(Cl)ccc2Cl)N1	none
Cc1ccc(NC(=O)CSc2nc3ccccc3c(=O)n2CCCN2CCCCC2)cc1C	none (no result: M1 antag, D1 allo mod, M1 ag)
CCOC(=O)C1CCCN(c2ncnc3c2oc2ccccc23)C1 (configuration not stated)	M1 antag -3.3, M1 ag 4.2 | M1 ag confirm inactive | M4 ag counter inactive
Cc1cc(C)c(C)c(S(=O)(=O)NCc2ccc(C(=O)N3CCCCC3)cc2)c1C	none (no result: M1 antag, D1 allo mod, M1 ag)
COC(=O)COc1cc(C)cc2oc(=O)c(CC(=O)OC)c(C)c12	M1 ag 3.11 | M1 ag confirm inconclusive | M4 ag counter inactive
CCCC(=O)Nc1nc(-c2ccc3c(c2)OCCO3)cs1	M1 ag 3.2 (no result: D1 allo mod) | M1 ag confirm inactive | M4 ag counter inactive
COc1cc(NC(=O)c2ccco2)c(OC)cc1NC(=O)c1cc(OC)c(OC)c(OC)c1	M1 ag 11 (no result: mHtt clearance) | M1 ag confirm -32 | M4 ag counter inactive
CC(=O)c1cccc(NC(=O)C2CCCN(S(=O)(=O)c3cccc4cccnc34)C2)c1 (configuration not stated)	M1 ag 6.6 | M1 ag confirm -26 | M4 ag counter inconclusive
CCN1CC=C2C(C#N)=C(N)C(C#N)(C#N)[C@H](c3cccc(OC)c3OC)[C@H]2C1	M1 ag 271 (no result: mHtt clearance) | M1 ag confirm 307 | M4 ag counter inconclusive
Cc1cc(S(=O)(=O)NCC(=O)O)ccc1F	M1 ag 4.95 (no result: mHtt clearance, D1 allo mod) | M1 ag confirm inactive | M4 ag counter inactive
CCSc1nnc(CNc2ccc(F)cc2)n1CC1CCCO1 (configuration not stated)	none
Cc1csc(SCCn2c(N3CCN(c4ccccc4)CC3)nc3c2c(=O)[nH]c(=O)n3C)n1	M1 antag -2.47, M1 ag 5.38 | M1 ag confirm inconclusive | M4 ag counter inactive
CCOc1ccccc1-n1nnnc1SCC(=O)NC(=O)NCc1ccco1	M1 ag 3.31 (no result: mHtt clearance) | M1 ag confirm inactive | M4 ag counter inactive
CCOc1ccc(NC(=O)COC(=O)c2cccnc2)cc1	none
O=S(=O)(c1cccs1)N1CCN(c2ncccn2)CC1	none (no result: mHtt clearance)
COc1ccc2[nH]c(=O)c(CN(CC3CCCO3)C(=O)Nc3ccccc3OC)cc2c1 (configuration not stated)	M1 ag 6.43 (no result: mHtt clearance, D1 allo mod) | M1 ag confirm inactive | M4 ag counter inactive
